In all, about 320,000 compounds went through this assay and about 2,100 (0.66%) were called active. Not shown: some 53% with an inconclusive outcome. Calls come from the whole dose curve; as a rule, active = well fitted inhibition curve with a large enough effect in the signal ratio, with a control signal flat (not every such curve was filed as active); inconclusive = small, poorly fitted or top-dose-only effect, or effect the other way, or a change in a side signal; inactive = flat fitted curve, though single readings scatter; the % refers to the signal ratio. What follows is part of a selection rich in actives, with near analogues and random picks from the rest.
Assay: qHTS Assay for Lipid Storage Modulators in Drosophila S3 Cells;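 for cell number change: cells counted by Cell Tracker Red CMTPX staining in the red channel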; for lipid storage change, negative = inhibition: % is set by controls: 0 for no effect and ±100 for the full control effect
Settings: BODIPY lipid droplet fluorescence, 18-24 h, cells fed with added oleic acid; cell number change: measured here: cell count max response; series mostly up to 46.1 µM; lipid storage change, negative = inhibition: at the top concentration
Summary of the method: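 Drosophila S3 cells loaded with oleic acid (400 uM, as added) and compounds at several concentrations; lipid droplets imaged by 488-nm laser-scanning cytometry, 500–530 nm intensity and object ratio to cell channel. Percent activity normalized to 20 uM Triacsin C.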
Potency is the fitted concentration of half-maximal effect.

Structure (SMILES)	lipid storage change, negative = inhibition	cell number change [%]	Potency	outcome
Cc1cccc(C)c1OCC(O)CNC(C)(C)C (centres undefined)		8.88		inactive
CC(=C\c1ccccc1)/C=C1/SC(=S)N(CCC(=O)O)C1=O	-4.15% (inactive)	5.93		
CC(=O)Nc1ccccc1/C=C/c1ccc2c(C)cc(C)c(O)c2n1	14.1% (inactive)	8.64		
CCCCC1=CC2=CC(=O)C(C)(OC(=O)CC)C(=O)C2=CN1CCCCO (centres undefined)	0.621% (inactive)	9.55		
O=C(CN1C(=O)CCS(=O)(=O)c2ccccc21)NCc1ccc2c(c1)OCO2	14.7% (inactive)	-18.6		
COc1cc(CN2CCSCC2)cc(OC)c1OC	6.26% (inactive)	-0.391		
CCN1CCN(S(=O)(=O)Cc2ccccc2Cl)CC1	-13.1% (inactive)	-8.44		
CC(C)C(=O)N1CCN(c2ccccc2NC(=O)COc2ccccc2)CC1	9.3% (inactive)	-6.41		
O=C(COC(=O)C1CSC2(c3ccc(F)cc3)CCC(=O)N12)NC(=O)NC1CCCC1 (centres undefined)	-22.5% (inactive)	8.51		
Cc1cccc(N2CCN(S(=O)(=O)c3c(C)noc3/C=C/N(C)C)CC2)c1C	-15.8% (inactive)	12.9		
Cc1cc(Cl)ccc1NC(=S)NCC(C)C	4.75% (inactive)	-2.85		
O=C(Nc1cccc(C(=O)Nc2cccc(Br)c2)c1)c1ccccc1		0.351	5.8 µM (active)	
Cc1ccc(S(=O)(=O)Nc2nc3ccccc3nc2NCc2ccc3c(c2)OCO3)cc1C	1.16% (inactive)	-0.718		
CCc1cc(=O)oc2c(C)c(OCC(=O)N3CC[C@@]4(O)CCCC[C@H]4C3)ccc12	-24.5% (inactive)	2.62		
Cc1ccc(S(=O)(=O)Cc2cc(F)c([N+](=O)[O-])cc2[N+](=O)[O-])cc1		20.1	0.411 µM (active)	
Cc1c(N)cc(N)cc1C(=O)O	-21.6% (inactive)			
O=C(O)CCC(=O)Nc1ccc(OCC2CCCO2)cc1 (centres undefined)	-2.25% (inactive)	20.5		
COCCn1nnnc1SCC(=O)c1ccccc1		2.95	20.6 µM (active)	
CCN(C(=O)c1ccccc1Cl)c1ccccc1			23.1 µM (active)	
CC(C)OP(=O)(OC(C)C)C(Nc1ccccc1)c1ccc2c(c1)OCO2 (centres undefined)	-18.8% (inactive)	-17		
S=c1[nH]nc(-c2cc(-c3ccccc3)n[nH]2)n1/N=C/C=C/c1ccccc1	-0.135% (inactive)	5.92		
Cc1ccsc1C(=O)Nc1ccc(C(=O)O)cc1				inactive
COc1ccc(C(=O)Nc2ccc(NC(=O)c3cccs3)cn2)cc1		12.4	10.3 µM (active)	
C/C(=N\Nc1ccc([N+](=O)[O-])cc1)c1ccc2c(c1)OCO2	-8.87% (inactive)	-16.9		

Structure (SMILES)	lipid storage change, negative = inhibition	cell number change [%]	Potency	outcome
CC(C)=CCN1CCN(Cc2cnc(N3CCOCC3)s2)CC1CCO (centres undefined)		-26.5	13 µM (active)	
CCCCNC(=O)/C(C#N)=C/c1ccc(C(=O)OC)cc1	-11.1% (inactive)	-26.3		
COc1ccc(CCN(C)C(=O)C(CCSC)NC(=O)c2ccco2)cc1OC (centres undefined)		-10.8	2.31 µM (active)	
O=c1oc2ccc(F)cc2c2c1C1O[C@](c3ccsc3)(Cc3c1ccc1ccccc31)O2	17.6% [at 9.22 µM] (inactive)	2.65		
COc1ccc(C2/C(=C(/O)c3ccc(C)cc3)C(=O)C(=O)N2c2ccccn2)cc1OC (centres undefined)		-0.743		inactive
c1ccc2c(c1)nnn2CNc1nccs1	11.7% (inactive)	-2.46		
O=C(/C=C/c1ccc(F)cc1)N1CCN(c2ncccn2)CC1	-0.413% (inactive)	20.7		
Cc1cc(=O)n2nc(N3CCCC(C(=O)NCc4ccccc4C)C3)sc2n1 (centres undefined)	-13.4% (inactive)	0.288		
CCC1CN(C(=O)N2CCC(C(=O)NCCc3ccccc3OC)CC2)c2ccccc2O1 (centres undefined)		13.3	6.51 µM (active)	
COC(=O)C1=C(C)N(C(C)C)C(=O)C1(NC(=O)C1CCCCC1)C(F)(F)F (centres undefined)		24.5	25.9 µM (active)	
O=c1[nH]cnc2sc3c(c12)CCC3	-3.12% (inactive)	25.4		
CCC(C)C1NC(=S)N(C2CCCCC2)C1=O (centres undefined)	3.53% (inactive)	-20.3		
Cc1cc(C)cc(OCCCCn2cncn2)c1	15.5% (inactive)	7.77		
COC(=O)C1=C(C)N(C2CCCC2)C(=O)C1(NC(C)=O)C(F)(F)F (centres undefined)				inactive
CCC(Sc1ccc(C(=O)O)cc1)C(=O)O (centres undefined)	2.17% (inactive)	22.4		
CCOc1ccc2nc(CN3CCN(Cc4ccsc4)C(CCO)C3)ccc2c1 (centres undefined)		3.37		inactive
COc1ccccc1Cn1c(C(C)C)nc2ccccc21	0.143% (inactive)	8.07		
Cc1ccc(-c2nnc(SCC#N)n2N)cc1	10.1% (inactive)	6.27		
O=C1CN(CC(=O)N2CCOCC2)c2ccccc2O1				inactive
Cc1ccc(CNC(=O)Cc2nc3nc(C)cc(C)n3n2)cc1	-1.12% (inactive)	1.61		
O=C(CSc1nncs1)Nc1ccc(Cl)cn1	-2.98% (inactive)	-5.79		
Cc1ccc(C2(C)NC(=O)N(CC(=O)Nc3ccc4c(c3)CCC4)C2=O)cc1 (centres undefined)	8.92% (inactive)	-12.5		
COc1ccc(CNC(=O)CSc2nccn(-c3ccc(F)c(F)c3)c2=O)cc1	-25.5% [at 0.0737 µM] (inactive)	17.2		

Reference: PubChem BioAssay AID2685 (National Center for Advancing Translational Sciences (NCATS), 2010)
